Screening results: PubChem, National Center for Advancing Translational Sciences (NCATS)
Luc counter – Counterscreen for Luciferase (Kinase-Glo TM) Inhibition; AID 1379, 2008; Potency, µM (series often up to 38.3 µM), without a hit: at the top dose activity change, negative = inhibition, most hits filed as inhibitors; Kinase-Glo luciferase, ATP luminescence, 8 min; actives 0.28% (n = 200,000); Luciferin 4-monooxygenase (Photuris pensylvanica), Q27757; active means well fitted inhibition curve with a large enough effect; inconclusive means small, poorly fitted or top-dose-only effect; further: potency means the concentration at half of the fitted maximal effect; nearly all actives have a fitted effect of over 60% in size
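Light output from Kinase-Glo luciferase with luciferin and 10 uM ATP in 50 mM imidazole pH 7.2, KCl, MgCl2, Tween 20, BSA; compound pin-delivered, 8-min ambient incubation, then luminescence read.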
PNC inhibitor – High Content Assay for Compounds that inhibit the Assembly of the Perinucleolar Compartment; activity change (PNC), negative = inhibition, % at 10 µM; actives 3.1% (n = 140,000); AID 2417, 2010; PC3M PTB-GFP, PNC prevalence imaging, 16 h; hits give low values;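 active means readout at or below -70, meaning at least 70% loss of cells showing the perinucleolar compartment, a nuclear body marking cancer cells; inconclusive means readout between -30 and a set limit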;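 further: plate controls were DMSO wells for no effect and camptothecin positive control wells for full effect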
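Read-out is percentage of cells bearing a perinucleolar compartment, from automated 20x imaging of fixed, Hoechst-stained PC3M PTB-GFP cells. Cells were seeded 4 h, then exposed 16 h to compound (23 nl of library stock) in duplicate plates.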
HPGD inh – qHTS Assay for Inhibitors of HPGD (15-Hydroxyprostaglandin Dehydrogenase). 15-hydroxyprostaglandin dehydrogenase [NAD(+)] (Homo sapiens), P15428. Potency, µM, without a hit: at the highest dose activity change, negative = inhibition, usual class: inhibitors. actives 4.3% (n = 150,000). purified HPGD, NADH fluorescence kinetic, PGE2 substrate; further: potency means the concentration at half of the fitted maximal effect
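20 nM HPGD preincubated 15 min at room temperature with compound in 50 mM Tris-HCl pH 8, 0.01% Tween 20. Started with 1 mM NAD+ and 30 uM prostaglandin E2; NADH fluorescence (360/450 nm) read 5 times over 30-s intervals, last minus first.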
LMNA splice mod – qHTS Assay for Modulators of Lamin A Splicing | HeLa LMNA splicing GFP/RFP minigene ratio, 48 h | actives 0.01% (n = 200,000) | AID 1487, 2009 | Potency, µM (series often up to 46.1 µM), for inactives: at the top dose ratio change, negative = inhibition, hits mostly inhibitors; active means well fitted inhibition curve with a large enough effect in the signal ratio, with a control signal flat, not every such curve was filed as active; inconclusive means small, poorly fitted or top-dose-only effect, or effect the other way, or a change in a side signal; the % refers to the signal ratio; further: potency means the concentration at half of the fitted maximal effect
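S3 HeLa cells stably expressing lamin A-EGFP splicing minigene plus DsRed2, 600 cells/well, 48 h compound exposure at 37C. Laser-scanning cytometry; analysed as GFP (500-530 nm)/RFP (575-640 nm) total intensity ratio; 0.5% DMSO vehicle.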
ALDH1A1 inh – qHTS Assay for Inhibitors of Aldehyde Dehydrogenase 1 (ALDH1A1); Purified ALDH1A1, NADH fluorescence, propionaldehyde substrate; Potency, µM (top dose mostly 75.3 µM), for inactives: top-dose activity, negative = inhibition, actives largely listed as inhibitors; actives 7.3% (n = 220,000); AID 1030, 2008;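 further: potency means the concentration at half of the fitted maximal effect; plate controls were no enzyme wells and a reference inhibitor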
Target sequence (P00352 whole entry, looked up): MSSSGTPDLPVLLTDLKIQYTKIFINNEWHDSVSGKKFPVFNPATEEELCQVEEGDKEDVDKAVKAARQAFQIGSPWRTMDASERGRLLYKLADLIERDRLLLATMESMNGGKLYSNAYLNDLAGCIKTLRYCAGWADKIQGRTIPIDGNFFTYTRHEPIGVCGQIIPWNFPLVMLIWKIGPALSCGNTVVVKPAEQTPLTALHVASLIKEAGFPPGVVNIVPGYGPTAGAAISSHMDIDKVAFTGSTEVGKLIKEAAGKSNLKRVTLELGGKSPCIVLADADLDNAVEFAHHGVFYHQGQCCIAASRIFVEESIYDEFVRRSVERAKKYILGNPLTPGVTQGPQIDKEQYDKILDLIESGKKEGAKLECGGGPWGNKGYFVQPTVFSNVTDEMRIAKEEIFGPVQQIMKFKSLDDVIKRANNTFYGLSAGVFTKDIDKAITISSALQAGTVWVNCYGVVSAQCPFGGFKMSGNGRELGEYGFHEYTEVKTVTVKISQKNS
IMPase inh – qHTS Assay for Identifying the Cell-Membrane Permeable IMPase Inhibitors; Inositol monophosphatase 1 (Rattus norvegicus), P97697; 120,000 tested, under 10 active; inhibition (IP1 accumulation), % at 46.1 µM; CHO-M1 cells, IP1 accumulation, HTRF TR-FRET ratio; active means well fitted curve in the direction sought with a large enough effect in the signal ratio, not every such curve was filed as active; inconclusive means small, poorly fitted or top-dose-only effect, or a change in a side signal; inactive means no such curve, though single readings can be large or run the other way; the % refers to the signal ratio;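 further: cells stimulated with carbachol in lithium chloride buffer; plate controls were DMSO basal wells for no effect and reference inhibitor wells for full effect; higher means more IMPase inhibition seen as more IP1 and lower FRET ratio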
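Cellular IMPase inhibition is scored as a rise in cytosolic IP1, detected by competitive TR-FRET between d2-labelled IP1 and a europium anti-IP1 antibody. M1-expressing CHO cells were stimulated with carbachol for 30 min at 37C, with lithium (50 mM LiCl) present in the buffer.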
* marks the source's active call; other numbers are inactive results; ? = inconclusive; . = no result given; ! = a repeat was not active; [ ] = another dose, or the depositor's remark. Only some compounds are listed: those with a hit (about 10% of all), similar ones and a draw of the others. Unless noted, the call rests on the fitted dose curve; in most records, active means well fitted inhibition curve with a large enough effect (not every such curve was filed as active); inconclusive means small, poorly fitted or top-dose-only effect, or another doubt; inactive means no such curve, though single readings can be large or run the other way. Unless noted, on the % scale 0 is the no-effect control and ±100 the full control effect.

SMILES | Luc counter | PNC inhibitor | HPGD inh | LMNA splice mod | ALDH1A1 inh | IMPase inh
CCCCC/C=C\C/C=C\C/C=C\C/C=C\CCCC(=O)N[C@H](C)CO | -1%[39.9 µM] | . | -1% | . | 7.1µM*! | .
C[C@]12Cc3cn4c(nc3C=C1CC[C@H]1[C@@H]2CC[C@@]2(C)[C@H]1CC[C@@]2(O)C#N)nc1ccccc14 | . | . | . | . | . | 2
Cc1cc(OC(=O)c2ccco2)c2c3c(c(=O)oc2c1)CCC3 | . | -13 | . | ? | 10µM* | 21
CCOC(=O)CC(SP(=O)(OC)OC)C(=O)OCC (stereo not drawn) | . | . | -21% | . | 11µM* | .
C[C@@H](Cc1ccc(Cl)cc1Cl)NO | -6%[7.66 µM] | . | -3% | . | 11%[13.5 µM] | .
CC1CCCN(C(=O)CN2C3CCC2CC(O)(c2ccc(F)cc2)C3)C1 (stereo not drawn) | 5% | . | . | . | 11% | .
CCOP(=O)(OCC)c1nc(-c2cccc3ccccc23)oc1NCc1ccccc1 | 1% | ? | ? | ? | ? | -5
O=c1[nH]c(=O)n(Cc2ccccc2)c(O)c1/C=C1\C=Nc2ccccc21 | -1% | . | . | . | ? | .
CN(C)C(=S)SSC(=S)N(C)C | -2% | . | 0.71µM* | ? | 0.079µM* | .
O=C(O)[C@@H]1CSC(c2cccnc2)N1 (stereo partly drawn) | -1% | . | -4% | . | -9% | .
CCC(=NCCC(c1ccccc1)c1ccccc1)c1c(O)[nH]c(=O)[nH]c1=O | -3% | -96* | -12% | ? | ? | .
c1ccc(C2CO2)cc1 (stereo not drawn) | . | . | -8% | . | 6% | .
CC/C(=N\N1CCCCCC1)c1c(O)n(-c2ccccc2C)c(=O)[nH]c1=O | 4% | -95* | -8% | ? | -15% | .
CC[C@@]1(O)C(=O)OCc2c1cc1n(c2=O)-c2cc3ccccc3nc2C1 | 1%[39.9 µM] | . | ? | . | ? | .
CC1=C2C(=COC(C)C2C)C(=O)C(C(=O)O)=C1O (stereo not drawn) | -2% | . | -5% | . | ? | .
CCCCCOc1ccc(C)cc1CN(CCCl)CCCl | . | . | . | . | 20µM* | .
C=CCN1C[C@H](C)N([C@H](c2ccc(C(=O)N(CC)CC)cc2)c2cccc(O)c2)C[C@H]1C | 1% | . | 11µM* | . | 4% | 7
C[N+](=O)[O-] | . | . | -3% | . | 10% | .
CCOc1ccc(N2C(=O)/C(=C\c3cccs3)C(=O)NC2=S)cc1 | -6% | . | . | -18%[46 µM] | 18µM* | .
N[C@@H](CP(=O)(O)O)C(=O)O | -1%[7.66 µM] | . | -2% | . | 8%[13.5 µM] | .
Brc1c(NC2=NCCN2)ccc2nccnc12 | -1% | -10 | 22µM*! | ? | 16µM*! | 0
O=c1[nH]c(=S)n(C2CC2)c(O)c1/C=N/Nc1ccccc1 | 1% | -11 | -18% | ? | 3.2µM* | -7
CC([C@H](O)c1ccccc1)N(C)C (stereo partly drawn) | -5% | . | -1% | -10% | 20µM* | .
CC(CCC(=O)O)C1CCC2C3CC[C@@H]4CCCC[C@@]4(C)C3CC[C@@]12C (stereo partly drawn) | 1% | . | -7% | ? | -1% | .
CCN(CC)C(=O)c1ccc(NC(=O)Cn2nc(C)c3ccccc3c2=O)cc1 | -2% | ? | 10µM* | -8% | ? | 0
Oc1ccc(/C=N/NP(=S)(c2ccccc2)c2ccccc2)cc1 | -5% | 4 | 32µM* | -4% | 20µM* | 5
Oc1ccc(CCNCc2cc3c(cc2Br)OCO3)cc1 | -1%[7.66 µM] | . | -23% | . | -1%[13.5 µM] | .
C=CCN1C(=O)NC(=O)/C(=C/c2ccc(N(C)C)c(Br)c2)C1=O | -3% | . | . | ? | 13µM* | .
